This note sets out measurements from PubChem BioAssay AID651640 (Broad Institute, 2012).

In all, about 350,000 compounds went through this assay and about 6,000 (1.7%) were called active. Roughly 5% stayed inconclusive and do not appear here. Cut-off read from the data, not from the text of the source: active = CPE inhibition above about 20% (passing the limit was not always enough); inconclusive = no clear call, values can overlap the other calls; tested in BHK-21 cells. This excerpt belongs to a sample that is enriched for actives.

This assay is described as follows: protection of cells from dengue 2 killing – plate reader, single concentration, primary screen (AID 651640).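 Note: 0% = median of neutral control wells and 100% = median of positive control wells.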 Conditions: DENV2-infected cells, cytopathic effect rescue, at 9.99 µM, active compounds read high.
For the compound `CCC(=O)Nc1ccc2c(c1)C(=O)N(C)[C@@H]1CC[C@H](CC(=O)NCc3ccccc3)O[C@H]1CO2`, the CPE inhibition is -3.19% (inactive).

On to `C[C@@H]1CN([C@@H](C)CO)C(=O)c2cc(C3=CCCC3)cnc2O[C@@H]1CN(C)C(=O)Cc1ccncc1`, for which the CPE inhibition was -2.39% (inactive).

Consider `COc1ccc(CN(C)C[C@H]2OCCCC[C@H](C)Oc3ccc(NC(=O)Nc4ccc5c(c4)OCO5)cc3C(=O)N([C@H](C)CO)C[C@@H]2C)cc1`, for which the CPE inhibition is -3.02% (inactive).

In the case of `O=C(C1CCCCC1)N1[C@H](CO)[C@@H](c2ccccc2)C12CN(Cc1cccc(Cl)c1)C2`, the CPE inhibition is 27.1% (active).

In the case of `C[C@@H]1CN([C@H](C)CO)S(=O)(=O)c2ccc(C#C[C@@H](C)O)cc2O[C@H]1CN(C)C(=O)C1CCCCC1`, the CPE inhibition is -8.28% (inactive).

For the compound `Cc1cccc([C@@H]2[C@@H]3C(=O)N(C)C(=O)[C@@H]3[C@@H]3C(=O)Nc4ccccc4C(=O)N23)c1`, the CPE inhibition is 30.1% (active).

In the case of `C[C@H](CO)N1C[C@H](C)[C@H](CN(C)S(=O)(=O)c2ccccc2)Oc2c(NC(=O)Nc3ccccc3)cccc2C1=O`, the CPE inhibition is -3.55% (inactive).

For the compound `N#C[C@H]1[C@H](c2ccccc2)[C@@H](CO)N1C(=O)c1cccnc1`, the CPE inhibition was -0.249% (inactive).

Consider `COCC(=O)Nc1ccc2c(c1)OC[C@@H](C)N(C(=O)c1cnccn1)C[C@H](C)[C@H](OC)CN(C)C2=O`, for which the CPE inhibition is -10.2% (inactive).

Consider `O=C(C[C@@H]1CC[C@H]2[C@@H](COC[C@@H](O)CN2C(=O)c2ccc3c(c2)OCO3)O1)NC1CCCC1`, for which the CPE inhibition is -3.32% (inactive).

Turning to `C[C@@H]1CCCCO[C@H](CN(C)C(=O)Nc2ccc3c(c2)OCO3)[C@H](C)CN([C@H](C)CO)C(=O)c2cc(NS(C)(=O)=O)ccc2O1`, the CPE inhibition is 11.9% (inactive).

Turning to `O=C(NC1CCCCC1)C1CCCN(S(=O)(=O)c2ccc(Br)s2)C1` (centres undefined), the CPE inhibition is 2.35% (inactive).

Consider `COc1ccc2c3c([nH]c2c1)[C@H](CO)N(Cc1nccs1)CC31CCN(Cc2ccncc2)CC1`, for which the CPE inhibition was 6.23% (inactive).

Regarding `CCCC#Cc1ccc([C@@H]2[C@@H](C#N)N(C(=O)C3CCC3)[C@H]2CO)cc1`, the CPE inhibition is -3.76% (inactive).

Consider `CCc1nc2c(OCCOc3ccccc3)cccn2c1N(C)C(=O)c1ccc(OC)cc1`, for which the CPE inhibition was -6.78% (inactive).

With `O=C(NC[C@@H]1[C@@H](c2ccccc2)[C@H](CO)N1C(=O)Cc1cccnc1)C1CC1`, the CPE inhibition is -4.58% (inactive).

Consider `C[C@H]1CN([C@@H](C)CO)C(=O)c2cc(C3=CCCC3)cnc2O[C@@H]1CN(C)C(=O)c1ccccc1`, for which the CPE inhibition was -6.29% (inactive).

On to `CN(C)C(=O)[C@@H]1[C@@H](CO)[C@@H]2Cn3c(ccc(-c4ccccc4)c3=O)[C@@H]2N1CCC(F)(F)F`, for which the CPE inhibition is 3.4% (inactive).

Take `O=C(C1CCN(S(=O)(=O)c2ccc(Br)s2)CC1)N1CCN(c2ccccc2)CC1`: the CPE inhibition is -4.17% (inactive).

Regarding `Cc1ccc(S(=O)(=O)Nc2cccc3c2O[C@H](CN(C)CC2CCCCC2)[C@H](C)CN([C@H](C)CO)C3=O)cc1`, the CPE inhibition is -0.201% (inactive).

`COc1ccc(N(C(=O)c2cccnc2)S(=O)(=O)c2ccc(OC)c(OC)c2)cc1`: the CPE inhibition is 29.9% (active).

Take `Cc1ccc(S(=O)(=O)N2C[C@@H](O)COC[C@@H]3O[C@@H](CC(=O)N[C@H]4CCN(Cc5ccccc5)C4)CC[C@H]32)cc1`: the CPE inhibition is -6.36% (inactive).

`COc1ccc(NC(=O)Nc2ccc3c(c2)C(=O)N([C@@H](C)CO)C[C@@H](C)[C@@H](CN(C)S(=O)(=O)c2ccc(C)cc2)OCCCC[C@H](C)O3)cc1`: the CPE inhibition is -2.48% (inactive).

Consider `C[C@H](CO)N1C[C@H](C)[C@H](CN(C)Cc2ccc(-c3ccccc3)cc2)Oc2ccc(NC(=O)Nc3ccc(F)cc3)cc2CC1=O`, for which the CPE inhibition was 33.6% (active).

`Cc1cc(C)n(CCNS(=O)(=O)c2ccc(Cl)cc2)n1`: the CPE inhibition was 8.8% (inactive).

On to `CCCc1cn(CC[C@@H]2CC[C@@H](NS(=O)(=O)c3ccccc3Cl)[C@@H](CO)O2)nn1`, for which the CPE inhibition is -1.78% (inactive).

As to `COc1cc2c(cc1OC)C(Nc1ccc(S(N)(=O)=O)cc1)=NC(C)(C)C2`, the CPE inhibition was 23.5% (active).

As to `C[C@H](CO)N1C[C@H](C)[C@H](CN(C)Cc2ccncc2)Oc2cc(-c3cncnc3)ccc2S1(=O)=O`, the CPE inhibition was -6.89% (inactive).

As for `COC(=O)[C@]12C[C@H](CC(=O)NCc3ccc(C)o3)C(=O)N(CCC3=CCCCC3)C1=C[C@H](C(C)(C)C)O[C@@H]2C`, the CPE inhibition is 13.9% (inactive).

With `C[C@@H]1CN([C@H](C)CO)C(=O)c2cccc(NC(=O)NC3CCCCC3)c2O[C@H]1CN(C)Cc1ccc(C(F)(F)F)cc1`, the CPE inhibition was 0.691% (inactive).

Take `Cc1noc(C)c1S(=O)(=O)Nc1ccc2c(c1)C(=O)N([C@@H](C)CO)C[C@@H](C)[C@@H](CN(C)C)O2`: the CPE inhibition was 1.2% (inactive).

On to `C[C@@H]1CN([C@@H](C)CO)C(=O)c2cc(N(C)C)ccc2O[C@@H](C)CCCCO[C@@H]1CN(C)C(=O)CCC(F)(F)F`, for which the CPE inhibition was 5.58% (inactive).

On to `CO[C@H]1CN(C)C(=O)c2ccc(NC(=O)C3CC3)cc2OC[C@H](C)N(C(=O)CN2CCOCC2)C[C@@H]1C`, for which the CPE inhibition is -2.69% (inactive).

Regarding `C[C@@H]1CCCCO[C@H](CN(C)S(=O)(=O)c2cn(C)cn2)[C@@H](C)CN([C@@H](C)CO)C(=O)c2cc(NC(=O)c3ccncc3)ccc2O1`, the CPE inhibition is 1.9% (inactive).

For the compound `COc1ccc2c3c([nH]c2c1)[C@H](CO)N(C(=O)Nc1ccc(F)cc1)CC31CN(S(=O)(=O)c2cccc(F)c2)C1`, the CPE inhibition is 1.82% (inactive).

Take `COc1ccc(-c2cnc3c(c2)C(=O)N([C@H](C)CO)C[C@@H](C)[C@H](CN(C)C(=O)Cc2ccncc2)O3)cc1`: the CPE inhibition was -3.69% (inactive).

For the compound `COCC(=O)N1[C@H](CNC(=O)c2ccccn2)[C@H](c2ccccc2)[C@@H]1CO`, the CPE inhibition was 35.1% (active).

As to `C[C@@H]1CN([C@@H](C)CO)C(=O)c2cc(NC(=O)Nc3ccc4c(c3)OCO4)ccc2O[C@@H]1CN(C)C(=O)Nc1ccc2c(c1)OCO2`, the CPE inhibition is -0.429% (inactive).

As for `C[C@H](NC(=O)N(C)C[C@@H]1OCc2ccccc2-c2ccccc2C(=O)N([C@H](C)CO)C[C@@H]1C)c1ccccc1`, the CPE inhibition is 3.49% (inactive).

In the case of `O=C(c1ccc(C(F)(F)F)cc1)N1CCC(=O)N([C@H](COCc2ccccc2)Cc2ccccc2)CC1`, the CPE inhibition is -2.73% (inactive).

As to `CC(C)NC(=O)N(C)C[C@H]1OCCCC[C@H](C)Oc2ccc(NS(=O)(=O)c3cccs3)cc2C(=O)N([C@H](C)CO)C[C@@H]1C`, the CPE inhibition was -5.44% (inactive).

In the case of `COc1ccc2cc(-c3[nH]ncc3CNCCn3nc(C)cc3C)ccc2c1`, the CPE inhibition was 22.2% (active).

Consider `C[C@@H]1CN([C@H](C)CO)C(=O)Cc2cc(NC(=O)C3CCCCC3)ccc2O[C@@H]1CN(C)Cc1ccc(C(F)(F)F)cc1`, for which the CPE inhibition was 31.3% (active).

Consider `Cc1ccc(S(=O)(=O)Nc2ccc3c(c2)C(=O)N([C@H](C)CO)C[C@@H](C)[C@H](CN(C)S(=O)(=O)c2ccc(C)cc2)OCCCC[C@@H](C)O3)cc1`, for which the CPE inhibition is 1.84% (inactive).

On to `Cc1nc(N)nc(SCc2ccc([N+](=O)[O-])cc2)c1N`, for which the CPE inhibition was 5.04% (inactive).

Turning to `COc1ccccc1-c1ccc([C@@H]2[C@@H](CO)N3CCCCN(C(=O)c4ccncc4)C[C@@H]23)cc1`, the CPE inhibition is -5.15% (inactive).

With `O=C(Cc1ccccn1)N[C@H]1CC[C@@H](CC(=O)N2CCCCC2)O[C@@H]1CO`, the CPE inhibition was -2.26% (inactive).

With `C[C@@H]1CN([C@H](C)CO)C(=O)c2cc(C#CC3(O)CCCC3)cnc2O[C@H]1CN(C)C(=O)C1CCC1`, the CPE inhibition was 35.8% (active).

As to `COCC#Cc1cnc2c(c1)C(=O)N([C@@H](C)CO)C[C@@H](C)[C@@H](CN(C)C(=O)Nc1ccc(OC)cc1)O2`, the CPE inhibition was -9.58% (inactive).

As for `CO[C@H]1CN(C)C(=O)c2cc(NC(=O)c3cnccn3)ccc2OC[C@H](C)N(C(=O)C2CC2)C[C@H]1C`, the CPE inhibition is 7.36% (inactive).

Consider `CC(C)NC(=O)N(C)C[C@@H]1Oc2c(NC(=O)c3cnccn3)cccc2C(=O)N([C@@H](C)CO)C[C@@H]1C`, for which the CPE inhibition was -11.9% (inactive).

For `C[C@@H]1CCCCO[C@@H](CN(C)C(=O)NC2CCCCC2)[C@@H](C)CN([C@@H](C)CO)C(=O)c2cc(NC(=O)C3CCCCC3)ccc2O1`, the CPE inhibition is -1.85% (inactive).

With `[N-]=[N+]=Nc1ccccc1C[C@@]1(C(=O)NCc2ccccc2)N=C(c2ccc(OCCCO)cc2)O[C@@H]1c1ccccc1`, the CPE inhibition was 33.8% (active).

For `C[C@H]1CN([C@@H](C)CO)C(=O)c2cccc(NC(=O)c3cnccn3)c2O[C@@H]1CN(C)Cc1ccc(Oc2ccccc2)cc1`, the CPE inhibition is 2.15% (inactive).

Turning to `Cc1cc(C)c(-c2c(O)c3ccccc3n(C)c2=O)c(C)c1`, the CPE inhibition is 72% (active).

As to `N#Cc1cccc(-c2ccc([C@H]3[C@@H](CO)N4CCCCN(C(=O)Nc5ccccc5)C[C@H]34)cc2)c1`, the CPE inhibition was -9.56% (inactive).

For `CCCNC(=O)Nc1ccc2c(c1)C(=O)N(C)C[C@@H](OC)[C@H](C)CN(CCC)[C@@H](C)CO2`, the CPE inhibition was 3.79% (inactive).

Turning to `COc1ccc(S(=O)(=O)Nc2cccc3c2O[C@@H](CN(C)S(=O)(=O)c2ccc(F)cc2)[C@H](C)CN([C@H](C)CO)C3=O)cc1`, the CPE inhibition was -7.57% (inactive).

With `CCc1cnc(N2[C@H](C#N)[C@H](c3ccc(C4=CCCC4)cc3)[C@@H]2CO)s1`, the CPE inhibition was 42.6% (active).

As for `CCCCCCCCCCCCN1[C@@H](CC(C)=O)c2cc(F)cc(F)c2S1(=O)=O`, the CPE inhibition was 37.7% (active).

As for `OC[C@@H]1[C@H](c2ccc(C3=CCCC3)cc2)[C@H]2CN(Cc3ccncc3)CCCCN12`, the CPE inhibition is 41% (active).

Turning to `COc1ccc(NC(=O)Nc2ccc3c(c2)C(=O)N([C@@H](C)CO)C[C@@H](C)[C@@H](CN(C)Cc2ccncc2)OCCCC[C@@H](C)O3)cc1`, the CPE inhibition is -9.1% (inactive).

Take `COC(=O)[C@H]1C[C@H](OC(=O)NCc2ccccc2)[C@@]2(O)CN(S(=O)(=O)c3ccc(C)cc3)CC2[C@H]1C(=O)OC` (some centres undefined): the CPE inhibition was 11.6% (inactive).

On to `Cc1ccc(C2Nc3ccccc3C(=O)N2CCN2CCNC2=O)cc1` (centres undefined), for which the CPE inhibition is -0.485% (inactive).

As for `C[C@@H]1CCCCO[C@@H](CN(C)Cc2ccc3c(c2)OCO3)[C@@H](C)CN([C@@H](C)CO)C(=O)c2cc(NC(=O)Nc3ccccc3)ccc2O1`, the CPE inhibition was -0.739% (inactive).

With `CN(C)C(=O)[C@@H]1[C@@H](CO)[C@@H]2Cn3c(cccc3=O)[C@@H]2N1C(=O)C1CCC1`, the CPE inhibition is -0.032% (inactive).

Regarding `COc1ccc2c3c(n(C)c2c1)[C@H](CO)N(C(=O)CC1CC1)CC31CCN(Cc2nccs2)CC1`, the CPE inhibition was -5.74% (inactive).

In the case of `CO[C@@H]1CN(C)C(=O)c2ccc(NC(=O)C3CC3)cc2OC[C@H](C)N(C(C)=O)C[C@H]1C`, the CPE inhibition is 7.67% (inactive).

With `CC(=O)C1=C(C)N(Cc2ccccc2)C(=S)NC1c1cccc(Br)c1` (centres undefined), the CPE inhibition is -5.19% (inactive).
